Test results taken from PubChem BioAssay (Tox21).
Results filed as inconclusive are left out. Entries that show only a call come without a potency. The source made the active and inactive calls. The call rests on the fitted dose curve.

Target: Beta-2 adrenergic receptor (Homo sapiens) (UniProt P07550)
Assay: Adrenergic beta2 receptor (ADRB2) small molecule antagonists, cell-based qHTS assay (AID 1963592); further: nearly all actives have a fitted effect of over 50% in size
Conditions: CHO-ADRB2 cells, isoproterenol-stimulated cAMP HTRF ratio, 0.5 h; series mostly up to 92.4 µM
Excerpt: U.S. Tox21 Program National Center for Advancing Translational Sciences [NCATS] Division of Preclinical Innovation [DPI] U.S. Environmental Protection Agency [EPA] National Institutes of Environmental Health Sciences [NIEHS] National Toxicology Program [NTP] U.S. Food and Drug Administration [FDA] Tox21 Assay Overview: Beta adrenergic receptors (Beta-ARs) belong to the G-protein coupled receptor (GPCR) superfamily, includes three subtypes - beta1, beta2, and beta3. Beta1-AR is the predominant receptor subtype expressed in the heart, and beta2-AR is expressed in the kidney, lung, blood vessel and in the heart, and beta3 is found in the adipocytes. Beta1 and 2 ARs couple to Gs protein and elevate cyclic adenosine mono phosphate (cAMP), which activates protein kinase A and leads to the downstream signaling responsible for the physiological actions. Beta-AR agonists or antagonists are the most prescribed therapeutic agents for heart failure and asthma, and these were one of the first target receptors for the rational drug design. Tox21 10K compound library was screened using the cAMP-Gs dynamic assay (Cisbio Bioassays, Shelton, CT) to identify agonists/antagonists of the Gs-coupled human adrenergic, beta2 receptor (ADRB2) in the CHO-ADRB2 cell line (Codex BioSolutions, Inc. Gaithersburg, MD), which stably over-expresses ADRB2. The principle of cAMP-Gs dynamic assay is based on HTRF technology, which facilitates the fluorescence resonance energy transfer (FRET) between donor Europium cryptate and acceptor d2-labeled cAMP. The cAMP generated within cells competes with the red acceptor, d2-labled cAMP, for binding to the monoclonal anti-cAMP-cryptate (Europium donor). An increase in intracellular cAMP leads to the disruption of FRET signal, and the signal is inversely proportional to the cAMP concentration. Propranolol HCl (Sigma-Aldrich, St. Louis, MO) was used as a positive control in the screening.
Tox21 Assay Protocol Summary: CHO-ADRB2 cells were dispensed at 1,000/well in 4uL assay medium into white/solid 1536-well plates (Greiner Bio-One North America Inc., Monroe, NC) using a Multidrop Combi dispenser (ThermoFisher Scientific, Waltham, MA). The assay plates were incubated at 37C and 5% CO2 for an overnight (18-20hr). Then positive control and test compounds dissolved in DMSO were transferred to the assay plates at 23nL using a Pintool station (Wako, San Diego, CA). Following the compound and positive control transfer, 1uL agonist-stimulation mix containing 1nM Isoproterenol HCl, 100uM IBMX and 25uM Ro-20-1724 was added to each well of the assay plates using BioRAPTR Flying Reagent Dispenser (FRD, Beckman Coulter, Brea, CA). The assay plates were incubated at room temperature for 0.5hr. Then 2.5ul each d2-labled cAMP and anti-cAMP-cryptate solutions were added separately to each well of the assay plates using an FRD and the assay plates were incubated at room temperature for 1hr. The fluorescence signal was measured at two different wavelengths (665nm and 615nm) using an Envision plate reader (Perkin Elmer, Shelton, CT). Data were expressed as the ratio of 665 nm/615 nm.

Chain of Beta-2 adrenergic receptor (Homo sapiens) (P07550 whole entry, looked up): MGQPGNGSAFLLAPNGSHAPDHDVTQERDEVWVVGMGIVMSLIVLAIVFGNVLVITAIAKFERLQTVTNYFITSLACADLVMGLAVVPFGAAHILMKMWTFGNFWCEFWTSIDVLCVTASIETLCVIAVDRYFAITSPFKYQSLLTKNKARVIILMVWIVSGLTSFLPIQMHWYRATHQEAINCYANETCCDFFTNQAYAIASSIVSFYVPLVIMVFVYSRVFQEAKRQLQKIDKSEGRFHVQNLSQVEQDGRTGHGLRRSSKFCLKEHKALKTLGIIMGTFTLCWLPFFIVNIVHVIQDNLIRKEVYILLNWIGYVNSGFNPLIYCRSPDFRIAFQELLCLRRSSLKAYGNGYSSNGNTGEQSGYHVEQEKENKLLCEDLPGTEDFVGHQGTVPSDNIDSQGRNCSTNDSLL

Compound | Potency
COC(=O)c1ccccc1C | inactive
O=C1NC(c2ccccc2)(c2ccccc2)C(=O)N1COP(=O)(O)O | inactive
CCN(CC)CCN | inactive
O=c1[nH][nH]c(=O)c2cc([N+](=O)[O-])ccc12 | inactive
C=CC(=O)NC(C)C | inactive
O=C(O)CSCC(=O)NC1CCSC1=O (stereo not given) | inactive
CCOC(=O)C(C)C(C)=O (stereo not given) | inactive
CC#N | inactive
CC(=O)[O][Al][O]C(C)=O | inactive
C=C(C)C(=O)OCCCCCCOC(=O)C(=C)C | inactive
CC(CN1c2ccccc2Sc2ccccc21)N(C)C (stereo not given) | inactive
C=Cc1ccccn1 | inactive
NS(=O)(=O)c1ccc(N2CCCCS2(=O)=O)cc1 | inactive
O=C1C=CC(=O)O1 | inactive
CN(Cc1cnc2nc(N)nc(N)c2n1)c1ccc(C(=O)N[C@@H](CCC(=O)O)C(=O)O)cc1 | inactive
O=C1c2cccc(O)c2C(=O)c2c(O)cccc21 | inactive
[O-][n+]1ccc(Cl)cc1 | inactive
CCCCC(CC)COC(=O)CCCCCCCC(=O)OCC(CC)CCCC (stereo not given) | inactive
C=CC(O)CCCCC (stereo not given) | inactive
CCCCCCCCCCCCI | inactive

Compound | Potency
C/C(=C(\CCO)SS/C(CCO)=C(\C)N(C=O)Cc1cnc(C)nc1N)N(C=O)Cc1cnc(C)nc1N | inactive
CCOC(=O)[C@H](CCc1ccccc1)N[C@@H](C)C(=O)N1C(=O)N(C)C[C@H]1C(=O)O | inactive
OCCOc1ccc(OCCO)cc1 | inactive
C[Si](C)(C)O[Si](C)(C)O[Si](C)(C)C | inactive
CC(=O)OCCN(CCOC(C)=O)c1ccc(N=Nc2ccc([N+](=O)[O-])cc2C#N)cc1 | inactive
COc1cccc(OC)c1O | inactive
CC(C)=O | inactive
Cc1cc(CCC(=O)OCCOCCOCCOC(=O)CCc2cc(C)c(O)c(C(C)(C)C)c2)cc(C(C)(C)C)c1O | inactive
O=S(=O)(O)CO | inactive
O=C(O)c1ccc(OCCCOc2ccc(C(=O)O)cc2)cc1 | inactive
CC(=O)O[C@@H]1C[C@@H]2CC[C@@]1(C)C2(C)C | inactive
CC(=O)c1ccc(O)c(C(N)=O)c1 | inactive
COc1cccc(OC)c1C(=O)N[C@@H]1C(=O)N2[C@@H]1SC(C)(C)[C@@H]2C(=O)O | inactive
C=C(C)C(=O)OCCC(F)(F)C(F)(F)C(F)(F)C(F)(F)C(F)(F)C(F)(F)F | inactive
O=S(O)CO | inactive
O=[N+]([O-])c1ccc(F)cc1F | inactive
C=CCOC(=O)CCCCCCCC | inactive
CCCN1CCCC[C@H]1C(=O)Nc1c(C)cccc1C | inactive
COC(=O)C1=C(C)NC(C)=C(C(=O)OCCN(C)Cc2ccccc2)C1c1cccc([N+](=O)[O-])c1 (stereo not given) | inactive
CCCCCCOCCOCCO | inactive
